# Hits are enriched below; roughly 22% of the tested compounds scored in any of these assays.
# CYP2C9 act – increases human cytochrome P450 2C9 activity; P11712; recombinant CYP2C9, luciferin-H conversion, luminescence; hits give high values; factor 1 = untreated enzyme, 0 = blocked; activation factor at 5 µM; 96,000 compounds, 1.4% hits; AID 1024;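 active = activation factor of 2 or more for CYP2C9 at a 5 µM dose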;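 note: 0 = sulfaphenazole-blocked wells and 1 = vehicle-only wells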
# E-sel TNF inh – TNF alpha driven E-selectin expression inhibition; 120,000 compounds, 0.71% hits; AID 1246; inhibition, % at 2 µM; HUVEC TNFa-induced E-selectin immunofluorescence, high content;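 active = inhibition above the batch mean plus 3 SD, and confirmed as a hit on visual image review, cut at about 43% in these data; inconclusive = passes the inhibition cutoff but fails visual image review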;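 note: 0% = TNF-stimulated DMSO wells and 100% = unstimulated control wells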
# CYP2C9 inhib – inhibitors of human CYP2C9. 96,000 compounds, 20% hits. CYP2C9 Supersomes, luciferin-H conversion, luminescence. P11712. AID 777. inhibition, % at 5 µM;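 active = blocking of liver enzyme CYP2C9 beyond about 50% at 5 µM, limit read from the data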
# F-actin modifier – modifiers of cytoskeleton assembly; HUVEC TNFa F-actin phalloidin imaging, high content; inhibition, % at 2 µM; 91,000 compounds, 0.18% hits;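 active = inhibition above the batch mean plus 3 SD and confirmed as a hit by visual image inspection, cut at about 30% in these data, passing the limit was not always enough; inconclusive = above the inhibition threshold but rejected on visual inspection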
# CYP2C19 act – activators of human cytochrome P450 2C19 | 96,000 tested, under 10 active | P33261 | activation factor at 5 µM | recombinant CYP2C19, luciferin-H EGE luminescence; hits give high values; 0 = fully inhibited enzyme, 1 = untreated enzyme;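 active = activation factor of at least 2 at 5 µM in the primary screen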;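 note: 0 = wells with 2.5 mM tranylcypromine and 1 = vehicle-only wells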
# Target sequence (P33261 whole entry, looked up): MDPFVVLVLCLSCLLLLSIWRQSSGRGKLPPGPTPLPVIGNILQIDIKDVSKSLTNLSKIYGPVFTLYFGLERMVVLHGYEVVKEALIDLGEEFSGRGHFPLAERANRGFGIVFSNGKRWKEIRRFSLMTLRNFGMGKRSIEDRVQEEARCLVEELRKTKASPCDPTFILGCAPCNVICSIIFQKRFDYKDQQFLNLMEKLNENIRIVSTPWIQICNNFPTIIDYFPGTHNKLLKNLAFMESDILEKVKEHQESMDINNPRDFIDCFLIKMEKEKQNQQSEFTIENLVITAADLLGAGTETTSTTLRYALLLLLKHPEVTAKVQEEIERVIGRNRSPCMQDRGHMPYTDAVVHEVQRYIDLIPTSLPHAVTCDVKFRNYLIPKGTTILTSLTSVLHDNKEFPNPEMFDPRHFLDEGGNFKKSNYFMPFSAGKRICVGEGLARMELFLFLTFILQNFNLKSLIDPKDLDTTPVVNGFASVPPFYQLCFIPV
# CYP2C19 inhib – human CYP2C19 inhibition; P33261; AID 778; inhibition, % at 5 µM; 96,000 compounds, 21% hits; CYP2C19 Supersomes, luciferin-H EGE luminescence, 30 min;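 active = CYP2C19 inhibition above a set limit at 5 µM in the primary screen, cut at about 50% in these data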;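 note: plate controls were negative control wells for no effect and 2.5 mM tranylcypromine positive control for full effect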
# Active calls of the source: *; ? = inconclusive; . = no result shown.
SMILES,CYP2C9 act,E-sel TNF inh,CYP2C9 inhib,F-actin modifier,CYP2C19 act,CYP2C19 inhib
CCn1c2ccccc2c2cc(NC(=O)CSc3nnc(-c4ccccc4)o3)ccc21,0.2,0,78*,-25,0.1,95*
O=[N+]([O-])c1cccc(Cl)c1NCCNS(=O)(=O)c1ccc(Cl)cc1,.,-28,.,.,.,.
COc1ccc(C2NS(=O)(=O)N=C2N)cc1 (stereo not given),.,2,.,.,.,.
CCN1CCc2c(C#N)c(N3CCOCC3)nc(NCc3ccccc3)c2C1,0.3,11,70*,2,0.5,46
C=CCNC(=O)CN(c1ccc(F)c(Cl)c1)S(C)(=O)=O,0.9,2,7,-1,0.4,57*
O=C(NCc1ccco1)c1nn(-c2ccccc2)c(=O)c2ccccc12,0.6,-38,42,.,0.9,7
O=C(CCSc1ccccc1)OCn1nnc2ccccc2c1=O,.,-47,.,.,.,.
O=C(CSc1nc2ccccc2o1)NC(=O)NCc1ccco1,0.8,10,25,13,0.5,51*
CCn1ncc(Cl)c1C(=O)Nc1ccncc1,0.1,-11,93*,7,0,96*
O=C1CC(NCc2cccs2)C(=O)N1c1ccc(Cl)cc1 (stereo not given),1,-9,-3,0,0.6,42
COc1ccc(NC(=O)C(=O)N/N=C/c2cc(C)n(-c3cccc(Cl)c3Cl)c2C)c(OC)c1,0.7,-52,33,-8,0.3,72*
C/C(CC(=O)Nc1ccccc1Br)=N\NC(=O)C(=O)N1CCCC1,1,19,-3,-18,1.1,-6
Cc1ccc(-c2nnc(SCC#CCOC(=O)c3ccco3)o2)cc1,0.1,5,89*,6,0.1,89*
COc1cc2c(=O)n(Cc3ccccc3)c(=O)n(CC(=O)NCCc3ccccc3)c2cc1OC,0.8,22,15,.,1.1,-10
Cc1ccc(C(=O)NC(=S)Nc2ccc(NC(=O)c3cccs3)cc2)cc1[N+](=O)[O-],.,-39,.,.,.,.
COc1ccc(OC)c(S(=O)(=O)N(C)CC(=O)Nc2ccccc2OC)c1,0.7,5,26,-14,0.2,77*
CC(Cl)c1cc(-c2ncc(C(F)(F)F)cc2Cl)no1 (stereo not given),.,31,.,.,.,.
COc1ccc(CNC(=S)Nc2cccc(C)c2)cc1,1.2,-15,-25,.,0.2,81*
O=C(Cc1ncc(C(F)(F)F)cc1Cl)NCCc1ccccc1,.,-11,.,.,.,.
COc1ccc(S(=O)(=O)N2CCCCCC2)cc1,1.1,-56,-12,1,0.5,51*
O=C(Nc1cccc(NC(=O)c2ccco2)c1)c1ccc2c(c1)OCCO2,.,-26,.,.,.,.
CCCn1c(CCc2ccccc2)nnc1SCC(=O)N1CCCC1,0.9,-21,5,3,0.7,26
COc1ccc(S(=O)(=O)N(C)CC(=O)Nc2ccccc2C(F)(F)F)cc1Cl,1.9,1,-94,.,0.5,53*
O=C(c1cc(C2CC2)on1)N1CCN(C(c2ccccc2)c2ccccc2)CC1,0.8,.,16,2,1,-4
CCOC(=O)c1c(C)[nH]c2cc(Br)c(OC)cc12,0.6,.,40,35,0.6,41
SMILES,CYP2C9 act,E-sel TNF inh,CYP2C9 inhib,F-actin modifier,CYP2C19 act,CYP2C19 inhib
CC1(C)Cc2c(C#N)c(NCCCO)nc(-c3ccccc3)c2CO1,0.4,.,61*,.,0.8,21
O=C(N/N=C/c1ccc(C(F)(F)F)cc1)c1ccc(O)cc1,.,78*,.,.,.,.
CCOC(=O)c1ccc(NC(=O)C2CC2)cc1,0.7,-23,35,4,0.2,79*
CCCCn1c(=O)[nH]c(=O)c2c1nc(-c1ccc(CC)c([N+](=O)[O-])c1)n2C,.,-3,.,.,.,.
Cc1cc(C)n(-c2nc(SCC(=O)NCC3CCCO3)c3c4c(sc3n2)CCCC4)n1 (stereo not given),0.2,.,85*,.,0.4,63*
COC(=O)C1=C2SC(C)C(=O)N2C(N)=C(C#N)C1c1ccc(OC)c(OC)c1 (stereo not given),0.4,.,56*,-37,0.7,29
COCCNC(=O)C(c1ccc(F)cc1)N(Cc1ccco1)C(=O)CCC(=O)Nc1nccs1 (stereo not given),0.6,.,36,-14,0.5,53*
Cc1nc(=O)c(-c2ccccc2)c(C)n1-c1ccc(O)c(C(=O)O)c1,0.9,.,6,.,1,4
O=C(Cc1c(F)c(F)c(F)c(F)c1F)OC12CC3CC(C1)C(=O)C(C3)C2,1,-13,-1,.,0.3,72*
CCc1c(C(=O)NCc2ccccc2Cl)[nH]c(C)c1C(C)=O,0.3,-7,66*,-76,0.4,61*
CN(C)C(=O)Cn1c(=O)n(C)c2ccccc21,1.2,-36,-18,.,1.1,-13
O=C(Nc1ccn(Cc2c(F)c(F)c(F)c(F)c2F)n1)c1ccc(COc2ccccc2Cl)cc1,0.3,-15,70*,6,0.6,43
CCCCS(=O)(=O)Nc1ccc2c(c1)ncn2C1CCCCC1,0.2,22,85*,-12,0.9,11
Nc1c(-c2ccc(Cl)cc2)cnc2ncnn12,0.9,-19,12,9,0.6,38
COCCn1c(SCC(=O)Nc2ccc(S(N)(=O)=O)cc2)nc2ccccc21,0.3,16,68*,10,1.2,-22
Cc1nc2ccc(S(=O)(=O)NCC(=O)N3CCc4ccccc4C3)cc2s1,0.6,-71,37,-4,0.3,66*
COC(=O)c1nnn(CC(=O)Nc2cccc(Cl)c2C)c1C(=O)OC,0.6,2,45,14,0.1,90*
CCOc1ccc2cc(S(=O)(=O)N3CCOCC3)ccc2c1,0.8,-8,24,5,1,1
Cc1cccc(-n2ncc3c(NC(C)C)ncnc32)c1,0.9,-6,12,.,0.9,8
CCOC(=O)Cn1cc(C(=O)c2cccs2)c2ccccc21,0.1,17,94*,-5,0,97*
CCN1C(=O)C(Cc2nc3ccccc3c(=O)n2C)c2ccccc21 (stereo not given),0.4,5,60*,-19,0.4,57*
COc1ccc(-n2c(NC(=O)c3ccco3)c(C#N)c3nc4ccccc4nc32)cc1,0.5,-7,48,-9,0.9,6
COc1ccc(C2=Nn3c(nnc3-c3ccccn3)SC2)cc1OC,0.6,16,36,21,0.4,62*
